Laboratory results published in PubChem BioAssay (Tox21).
Where “and” joins values, the source holds several entries; their conditions need not be identical. Equal values may be shown once. Inconclusive results are not listed. Some compounds were tested as several samples or in several runs, with calls that do not always agree. Calls of active or inactive are those of the source. Unless noted, the call rests on the fitted dose curve; in most records, active means well fitted curve in the direction sought with a large enough effect in the repeat runs; inconclusive means weak or mixed curves; inactive means no such curve, though single readings can be large; an effect the other way counts as inactive or inconclusive.

Columns and labels:
[1] = qHTS assay to identify small molecule phospholipidosis (PLD) inducers (AID 1259344; active means well fitted curve in the direction sought with a large enough effect; an effect the other way counts as inactive or inconclusive)
Procedure, shortened: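 HepG2 cells on collagen I, attached 4 h at 37 C, were co-treated with compound and LipidTOX Red dye for 24 h at 37 C, then fixed with paraformaldehyde plus Hoechst 33342 and imaged by high-content microscopy for phospholipid accumulation.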

[2] = qHTS assay to identify small molecule HDAC inhibitors (AID 1259364); further: nearly all actives have a fitted effect of over 45% in size; further: potency means the concentration at half of the fitted maximal effect; on activity change, negative = inhibition: top concentration of the series differs between compounds
Procedure, shortened: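 Homogeneous cell-based luminescent assay of endogenous class I/II HDAC activity; HCT-116 cells, 2 h compound exposure, 30 min HDAC-Glo development at RT.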

[3] = qHTS assay to identify small molecule HDAC inhibitors - cell viability counter screen (AID 1259365); further: series mostly up to about 92 µM; nearly all actives have a fitted effect of over 50% in size
Procedure, shortened: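 Wild-type HCT-116 cells were seeded at 1,500 per well, incubated overnight at 37 C, then exposed to compounds in DMSO for 2hr. Viability was read by CellTiter-Glo luminescence after 30min at room temperature.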

[4] = qHTS assay to identify small molecule agonists of the sonic hedgehog signaling (Shh) pathway - cell viability counter screen (AID 1259366); further: nearly all actives have a fitted effect of over 50% in size; further: potency means the concentration at half of the fitted maximal effect
Procedure, shortened: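 NIH/3T3-derived 3T3 Gli1-Luc cells (stable Gli1-responsive firefly luciferase reporter) were seeded, rested 4 hr at 37 C/5% CO2, then exposed to compounds in DMSO for 24 hr; viability was read by CellTiter-Fluor fluorescence in the same wells.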

[5] = qHTS assay to identify small molecule antagonists of the sonic hedgehog signaling (Shh) pathway - cell viability counter screen (AID 1259367); further: nearly all actives have a fitted effect of over 55% in size; further: potency means the concentration at half of the fitted maximal effect
Procedure, shortened: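 NIH/3T3-derived Gli1-Luc reporter cells (2,000 per well) rested 4 hr at 37 C, then received DMSO compounds plus conditioned medium. After 23 hr of treatment, CellTiter-Fluor was added for 1 hr at 37C and fluorescence read.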

[6] = qHTS assay to identify small molecule agonists of the sonic hedgehog signaling (Shh) pathway (AID 1259368; calls by dose curve; further: series mostly up to about 92 µM; nearly all actives have a fitted effect of over 15% in size)
Procedure, shortened: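 Steps: seed 3T3 Gli1-Luc cells, incubate 4 hr at 37 C, pin-transfer compounds in DMSO alongside a positive control, incubate 24 hr, add luciferase detection reagent, wait 30 min at room temperature, read luminescence.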

[7] = qHTS assay to identify small molecule antagonists of the sonic hedgehog signaling (Shh) pathway (AID 1259369; calls by dose curve; further: nearly all actives have a fitted effect of over 45% in size; further: potency means the concentration at half of the fitted maximal effect)
Procedure, shortened: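 Inhibition of Shh signalling is measured as reduced Gli1-response-element firefly luciferase output in an NIH/3T3-derived stable reporter clone stimulated with conditioned medium for 24hr.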

[8] = biological target: Estrogen receptor beta (Homo sapiens) (UniProt Q92731); assay: qHTS assay to identify small molecule agonists of the estrogen receptor beta (ER-beta) signaling pathway (AID 1259377; active means well fitted activation curve with a large enough effect in the signal ratio in the repeat runs, not every such curve was filed as active; the % refers to the signal ratio; further: potency means the concentration at half of the fitted maximal effect)
Sequence of Estrogen receptor beta (Homo sapiens) (Q92731 whole entry, looked up): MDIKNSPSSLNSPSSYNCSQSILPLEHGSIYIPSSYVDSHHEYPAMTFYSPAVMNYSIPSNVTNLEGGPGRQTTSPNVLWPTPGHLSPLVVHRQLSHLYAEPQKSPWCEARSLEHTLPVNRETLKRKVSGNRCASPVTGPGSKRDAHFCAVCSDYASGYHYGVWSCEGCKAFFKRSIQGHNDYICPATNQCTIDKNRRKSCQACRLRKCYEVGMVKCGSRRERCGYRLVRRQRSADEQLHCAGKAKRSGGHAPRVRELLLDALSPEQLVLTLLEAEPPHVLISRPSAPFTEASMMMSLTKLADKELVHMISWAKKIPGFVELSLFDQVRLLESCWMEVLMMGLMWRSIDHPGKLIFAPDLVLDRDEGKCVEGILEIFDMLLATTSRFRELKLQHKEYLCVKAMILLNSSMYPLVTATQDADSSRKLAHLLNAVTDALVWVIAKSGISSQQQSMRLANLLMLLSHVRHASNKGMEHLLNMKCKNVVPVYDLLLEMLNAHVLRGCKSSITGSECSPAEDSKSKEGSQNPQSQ
Procedure, shortened: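 ER-beta-UAS-bla HEK293T (GripTite) cells carrying a UAS-driven beta-lactamase reporter, in medium with 2% charcoal-stripped FBS, were exposed to compounds for 16 hr at 37C; LiveBLAzer B/G FRET substrate was then added and fluorescence read after 2 hours at room temperature.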

[9] = biological target: Estrogen receptor beta (Homo sapiens) (UniProt Q92731); assay: qHTS assay to identify small molecule antagonists of the estrogen receptor beta (ER-beta) signaling pathway (AID 1259378; active means well fitted inhibition curve with a large enough effect in the signal ratio in the repeat runs, not every such curve was filed as active; the % refers to the signal ratio)
Procedure, shortened: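 ER-beta-UAS-bla HEK293T (GripTite) cells in 2% charcoal-stripped FBS medium were preincubated 6 hr at 37C, dosed with compound, then stimulated with 1 nM E2 (final) for 16 hr; beta-lactamase reporter read by B/G FRET fluorescence after 2 hr substrate loading.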

[10] = biological target: Estrogen receptor (Homo sapiens) (UniProt P03372); assay: qHTS assay to identify small molecule antagonists of the estrogen receptor alpha (ER-alpha) signaling pathway using the BG1 cell line in the presence of 0.1 nM 17-beta-estradiol (AID 1259244); further: nearly all actives have a fitted effect of over 50% in size; further: potency means the concentration at half of the fitted maximal effect
Sequence of Estrogen receptor (Homo sapiens) (P03372 whole entry, looked up): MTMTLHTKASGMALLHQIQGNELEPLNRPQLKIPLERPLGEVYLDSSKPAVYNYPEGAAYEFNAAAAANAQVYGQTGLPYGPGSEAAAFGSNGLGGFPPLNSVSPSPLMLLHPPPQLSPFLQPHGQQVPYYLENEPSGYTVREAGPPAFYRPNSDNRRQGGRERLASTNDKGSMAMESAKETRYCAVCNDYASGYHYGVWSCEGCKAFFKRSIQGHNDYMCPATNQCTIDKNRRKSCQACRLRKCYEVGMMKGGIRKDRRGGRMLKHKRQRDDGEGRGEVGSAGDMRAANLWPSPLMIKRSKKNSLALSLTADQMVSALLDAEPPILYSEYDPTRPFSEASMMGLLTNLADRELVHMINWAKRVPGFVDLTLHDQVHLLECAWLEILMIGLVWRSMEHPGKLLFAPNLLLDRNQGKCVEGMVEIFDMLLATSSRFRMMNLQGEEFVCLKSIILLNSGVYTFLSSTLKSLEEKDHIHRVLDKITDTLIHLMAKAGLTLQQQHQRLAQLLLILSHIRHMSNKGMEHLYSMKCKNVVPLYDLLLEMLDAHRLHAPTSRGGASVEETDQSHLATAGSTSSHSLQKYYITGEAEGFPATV
Procedure, shortened: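 After 5 days in hormone-depleted medium (charcoal-stripped serum, no phenol red), VM7Luc4E2 cells were seeded, incubated 24 h, then co-treated with compound and 0.1 nM (final) estradiol for 22 h before luminescence detection.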
On the % scale 0 is the no-effect control and ±100 the full control effect.

OCCOCCN1CCN(C2=Nc3ccccc3Sc3ccccc32)CC1
inactive: outcome [1] | Potency [2] | outcome [3] | Potency [4] | Potency [5] | outcome [6] | Potency [7] | Potency [8] | Potency [9]

c1c[nH]cn1
inactive: Potency [10] | Potency [2] | Potency [4] | Potency [5] | outcome [6] | Potency [7] | Potency [8] | Potency [9]

O=C(O)CC(C(=O)O)C(CC(=O)O)C(=O)O (centres undefined)
inactive: Potency [10] | Potency [2] | outcome [3] | Potency [4] | Potency [5] | outcome [6] | Potency [7]

CCCSc1ccc2nc(NC(=O)OC)[nH]c2c1
inactive: outcome [1] | outcome [3] | Potency [4] | outcome [6]
active: Potency [2] 6.11 µM and 10.6 µM | Potency [5] 2.17 µM

NNc1nncc2ccccc12
inactive: outcome [1] | activity change, negative = inhibition [2] -29.1% [at 19 µM] | outcome [3] | viability change, negative = cytotoxic [4] -0.875% [at 19 µM] | viability change, negative = cytotoxic [5] 1.95% [at 19 µM] | outcome [6] | Potency [7]
active: Potency [4] 48.6 µM | Potency [5] 61.1 µM

Cc1cccc(O)c1
inactive: Potency [10] | Potency [2] | outcome [3] | Potency [4] | Potency [5] | outcome [6] | Potency [7] | Potency [8] | Potency [9]

CCCCCCCCCCCCCCO
inactive: Potency [10] | Potency [2] | Potency [4] | Potency [5] | outcome [6] | Potency [7] | Potency [8] | Potency [9]

O=C=NCCCCCCN=C=O
inactive: Potency [10] | Potency [2] | Potency [4] | Potency [5] | outcome [6] | Potency [7] | Potency [8] | Potency [9]

COc1ccc2cc([C@H](C)C(=O)O)ccc2c1
inactive: outcome [1] | Potency [2] | outcome [3] | Potency [4] | Potency [5] | outcome [6] | Potency [7]

N[C@@H](Cc1cc(I)c(Oc2cc(I)c(O)c(I)c2)c(I)c1)C(=O)O
inactive: outcome [1] | Potency [2] | outcome [3] | Potency [4] | Potency [5] | outcome [6] | Potency [7] | Potency [8] | Potency [9]

COc1ccc(NC(C)=O)cc1N
inactive: Potency [10] | Potency [2] | outcome [3] | Potency [4] | Potency [5] | outcome [6] | Potency [7] | Potency [8] | Potency [9]

CCCCCC1=CCCC1=O
inactive: Potency [10] | Potency [2] | outcome [3] | Potency [4] | Potency [5] | outcome [6] | Potency [7] | Potency [8] | Potency [9]

C[C@H]1C[C@@H]2[C@H]([C@@H](O)C[C@@]3(C)[C@H]2CC[C@]3(O)C(=O)CO)[C@@]2(C)C=CC(=O)C=C12
inactive: outcome [1] | Potency [2] | outcome [3] | Potency [4] | Potency [5] | outcome [6] | Potency [7]

O=c1[nH]c(=O)n([C@H]2C[C@H](O)[C@@H](CO)O2)cc1Br
inactive: Potency [10] | outcome [1] | Potency [2] | outcome [3] | Potency [4] | Potency [5] | outcome [6] | Potency [7] | Potency [8] | Potency [9]

CCc1ccc(CCOc2ccc(CC3SC(=O)NC3=O)cc2)nc1 (centres undefined)
inactive: outcome [1] | Potency [2] | Potency [4] | Potency [5] | outcome [6] | Potency [7] | Potency [8]
54.5 µM (active) and inactive: Potency [10]

CC(C)c1ccc(S(=O)(=O)O)cc1
inactive: Potency [10] | Potency [2] | Potency [4] | Potency [5] | outcome [6] | Potency [7] | Potency [8] | Potency [9]

c1ccc2c(c1)ccc1ccccc12
inactive: Potency [10] | Potency [2] | outcome [3] | Potency [4] | Potency [5] | outcome [6] | Potency [7]

O=C(OCCOCCOC(=O)c1ccccc1)c1ccccc1
inactive: Potency [10] | Potency [2] | outcome [3] | Potency [4] | Potency [5] | outcome [6] | Potency [7]

FC(F)(F)c1ccc(Cl)c(Cl)c1
inactive: Potency [10] | Potency [2] | outcome [3] | Potency [4] | Potency [5] | outcome [6] | Potency [7] | Potency [8] | Potency [9]

C#C[C@]1(O)CC[C@H]2[C@@H]3CCC4=CC(=O)CC[C@@H]4[C@H]3CC[C@@]21C
inactive: Potency [10] | outcome [1] | Potency [2] | Potency [4] | Potency [5] | outcome [6] | Potency [9]
active: Potency [7] 21.7 µM and 29.8 µM | Potency [8] 1.37 µM and 4.22 µM

CN(C)CCCN
inactive: Potency [10] | Potency [2] | Potency [4] | Potency [5] | outcome [6] | Potency [7]

c1ccc(OCCOc2ccccc2)cc1
active: Potency [2] 27.3 µM
inactive: Potency [10] | outcome [3] | Potency [4] | Potency [5] | outcome [6] | Potency [7] | Potency [8] | Potency [9]

O=C(O)[C@H](O)[C@@H](O)[C@H](O)[C@H](O)CO
inactive: outcome [1] | Potency [2] | outcome [3] | Potency [4] | Potency [5] | outcome [6] | Potency [7]

O=C(O)c1ccccc1C(c1ccc(O)cc1)c1ccc(O)cc1
inactive: Potency [10] | Potency [2] | Potency [4] | Potency [5] | outcome [6] | Potency [7] | Potency [8] | Potency [9]

OCCOCCOCCO
inactive: Potency [10] | outcome [1] | Potency [2] | outcome [3] | Potency [4] | Potency [5] | outcome [6] | Potency [7] | Potency [8] | Potency [9]

O=C(O)CCCCCCCCCCC(=O)O
inactive: Potency [10] | outcome [3] | Potency [4] | Potency [5] | outcome [6] | Potency [7]
active: Potency [2] 21.9 µM and 21.7 µM

O=C(O)c1cc(=O)c2c(OCC(O)COc3cccc4oc(C(=O)O)cc(=O)c34)cccc2o1
inactive: outcome [1] | Potency [2] | outcome [3] | Potency [4] | Potency [5] | outcome [6] | Potency [7] | Potency [8] | Potency [9]
